# Out of some 5,600 compounds screened, about 390 (7%) showed an effect of 50% or more. The list comes from a sample in which strong results are over-represented; it also holds similar structures and randomly drawn compounds. Residues, ends and D or L forms follow the SMILES beside them.
# Biological target: T1, Protein deacetylase HDAC6 (Homo sapiens) (UniProt Q9UBN7)
# T1 sequence (whole entry): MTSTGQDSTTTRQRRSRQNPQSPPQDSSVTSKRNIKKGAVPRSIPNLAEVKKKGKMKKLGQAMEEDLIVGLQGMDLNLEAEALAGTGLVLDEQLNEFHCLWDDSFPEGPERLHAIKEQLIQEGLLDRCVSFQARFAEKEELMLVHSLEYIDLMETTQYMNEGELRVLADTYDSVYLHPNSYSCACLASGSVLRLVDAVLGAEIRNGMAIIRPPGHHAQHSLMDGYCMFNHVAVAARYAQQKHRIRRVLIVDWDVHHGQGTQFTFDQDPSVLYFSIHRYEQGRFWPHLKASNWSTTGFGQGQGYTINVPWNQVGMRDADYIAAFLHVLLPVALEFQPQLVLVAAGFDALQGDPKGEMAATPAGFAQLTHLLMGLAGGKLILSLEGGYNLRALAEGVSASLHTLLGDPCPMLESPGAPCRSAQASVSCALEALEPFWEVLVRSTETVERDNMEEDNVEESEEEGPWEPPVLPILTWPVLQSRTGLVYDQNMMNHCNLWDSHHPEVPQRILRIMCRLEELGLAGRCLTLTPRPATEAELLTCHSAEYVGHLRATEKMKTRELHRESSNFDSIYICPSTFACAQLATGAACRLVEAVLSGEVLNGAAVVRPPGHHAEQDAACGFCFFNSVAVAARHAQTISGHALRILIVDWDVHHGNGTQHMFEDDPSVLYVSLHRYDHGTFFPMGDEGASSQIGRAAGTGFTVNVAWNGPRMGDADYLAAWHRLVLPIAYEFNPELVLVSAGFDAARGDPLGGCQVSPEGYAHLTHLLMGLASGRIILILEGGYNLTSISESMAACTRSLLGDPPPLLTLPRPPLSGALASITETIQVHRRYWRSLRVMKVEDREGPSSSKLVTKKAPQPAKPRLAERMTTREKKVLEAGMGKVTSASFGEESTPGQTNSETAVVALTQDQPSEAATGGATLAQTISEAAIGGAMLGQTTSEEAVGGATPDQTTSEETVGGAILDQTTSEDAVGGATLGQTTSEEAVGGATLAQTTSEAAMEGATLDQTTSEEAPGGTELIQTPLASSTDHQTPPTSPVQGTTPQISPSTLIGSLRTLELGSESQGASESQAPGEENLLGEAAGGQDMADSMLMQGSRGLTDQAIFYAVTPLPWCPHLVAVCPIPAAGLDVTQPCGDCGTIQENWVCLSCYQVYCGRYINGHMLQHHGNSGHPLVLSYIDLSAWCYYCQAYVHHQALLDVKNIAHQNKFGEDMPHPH
# Conditions: at 10 µM
row,SMILES,inhibition [%]
1,COc1ccc(Cl)c(Nc2ncnc3cc(OCC4CCN(C)CC4)c(OC)cc23)c1,6.69
2,N=C(N)NCc1cccc(I)c1,13.7
3,O=C(O)c1cc(C(=O)O)c(C(=O)N(Cc2cccc(Oc3ccccc3)c2)[C@H]2CCCc3ccccc32)cc1C(=O)O,7.63
4,NCC(=O)N[C@@H](CCC(N)=O)C(=O)O (H-Gly-Gln-OH),29.1
5,CC1(C)CNc2cc(NC(=O)c3cccnc3NCc3ccncc3)ccc21,87.1
6,O[C@@H](COc1cccc2ncccc12)CN1CCN([C@@H]2c3ccccc3[C@@H]3[C@H](c4ccccc42)C3(F)F)CC1,10.7
7,O=c1c(-c2ccc(O)cc2)coc2cc(O)cc(O)c12,112
8,C1=Cc2cccc(OCC3CNCCO3)c2C1 (stereo not drawn),18.4
9,CCN(CC)CCOC(=O)C1(c2ccccc2)CCCC1,12.3
10,COc1cccc([C@@H](C)NCCCc2ccccc2Cl)c1,2.6
11,NS(=O)(=O)c1cc2c(cc1Cl)NCNS2(=O)=O,-9.26
12,OCc1cc([C@@H](O)CNCCCCCCOCCOCc2c(Cl)cccc2Cl)ccc1O,59.3
13,O=c1[nH]c2cc(C(F)(F)F)c(N3CCOCC3)cc2n(CP(=O)(O)O)c1=O,1.79
14,CC(=O)c1c(C)c2cnc(Nc3ccc(N4CCNCC4)cn3)nc2n(C2CCCC2)c1=O,3.93
15,CCCn1c(=O)[nH]c2nc(-c3ccc(S(=O)(=O)N4CCN(c5ccc(Cl)cc5)CC4)cc3)[nH]c2c1=O,3.66
16,COc1cc2c(NC3CCN(C(C)C)CC3)nc(N3CCC(F)(F)CC3)nc2cc1OCCCN1CCCC1,-5.91
17,Cc1cccc(/C=C/c2ccccc2)n1,100
18,CCCCC/C=C\C=C/CCCCCCCCC(=O)O,13.9
19,CC/C=C(\C(=O)N[C@@H]1C(=O)N2C(C(=O)OCOC(=O)C(C)(C)C)=C(COC(N)=O)CS[C@H]12)c1csc(N)n1,4.66
20,Cc1ccc(O)c(/N=N/c2ccccc2)n1,102
21,O=C1NC(=O)/C(=C/c2ccc3c(c2)OC(F)(F)O3)S1,0.87
22,CC(=O)[C@H]1CC[C@H]2[C@@H]3C[C@H](C)C4=CC(=O)CC[C@]4(C)[C@H]3[C@@H](O)C[C@]12C,19.3
23,O=C(CCCCCN1C(=O)c2cccc3cccc(c23)C1=O)NO,100
24,Nc1ccc(O)c(C(=O)O)c1,0.62
25,NC(C(=O)O)c1cc(O)ccc1Cl (stereo not drawn),15.3
26,COc1ccc2[nH]c([S+]([O-])Cc3ncc(C)c(OC)c3C)nc2c1 (stereo not drawn),16.1
27,CN(NC(=O)CC(=O)NN(C)C(=S)c1ccccc1)C(=S)c1ccccc1,1.95

row,SMILES,inhibition [%]
1,C[C@@H]([C@@H](O)c1ccc(O)cc1)N1CCC(O)(c2ccccc2)CC1,14.2
2,CCCCCCCCNC(=O)/C(C#N)=C/c1cn(CCCN(C)C)c2ccccc12,7.03
3,CCCCN1CCCC1CNC(=O)c1cc(C#N)c2ccccc2c1OC (stereo not drawn),6.77
4,Cc1c(NC(=O)N2CCOCC2)ccc2c1c1ccccc1n2C(C)C,21.6
5,Nc1ccc(C(=O)NCC(=O)O)cc1,6.74
6,O=C(O)c1cc(O)c2c(Cl)cc(Cl)cc2n1,6.69
7,O=C(Nc1cc2cc[nH]c2cn1)c1ccccc1,105
8,Cc1coc2c1C(=O)C(=O)c1c-2ccc2c(C)cccc12,93.9
9,CC#CC(=O)N1CCC[C@H]1c1nc(-c2ccc(C(=O)Nc3ccccn3)cc2)c2c(N)nccn12,10.6
10,Nc1nc(OCC2CCCCC2)c2nc[nH]c2n1,33.5
11,Cc1cccc(C)c1-n1c(=O)c2cnc(Nc3ccc(N4CCN(C)CC4)cc3)nc2n2c3ccccc3nc12,-1.49
12,O=C(Nc1cccc2cccnc12)c1ccc(N2C(=O)[C@@H]3[C@H](C2=O)[C@H]2C=C[C@@H]3C2)cc1,-1.4
13,C[C@H]1NCc2cc(-c3ccc4c(=O)c(C(=O)O)cn(C5CC5)c4c3OC(F)F)ccc21,14.9
14,Cc1c(-c2ccccc2F)[nH]c(N)c1C#N,28.6
15,CN1C(=O)C(F)=C[C@]2(C)[C@H]3CC[C@]4(C)[C@@H](C(=O)NCc5nc6cccnc6[nH]5)CC[C@H]4[C@@H]3CC[C@@H]12,-0.34
16,CC(C)(C)c1ccc(NC(=O)N2CCN(c3ncccc3Cl)CC2)cc1,24.7
17,CC(C)(C)c1ccc(C(=O)CCCN2CCC(OC(c3ccccc3)c3ccccc3)CC2)cc1,25.3
18,COc1ccccc1Oc1c(NS(=O)(=O)c2ccc(C(C)(C)C)cc2)nc(-c2ncccn2)nc1OCCO,22.5
19,Cc1c(C)c2c(c(C)c1O)CCC(C)(C)O2,20.7
20,CC(C)(C)c1cc(C(=O)/C(C#N)=N/Nc2cccc(Cl)c2)no1,58.9
21,CC1(c2ccccc2)OC(C(=O)O)=CC1=O (stereo not drawn),-2.75
22,CCN(CC)C(=S)S,13.4
23,COc1cc(N2CCC(O)CC2)ccc1Nc1cc(Nc2ccccc2S(=O)(=O)C(C)C)c2cc[nH]c2n1,12.8
24,Cc1ccc(-n2nc(C(C)(C)C)cc2NC(=O)Nc2ccc(OCCN3CCOCC3)c3ccccc23)cc1,71.1
25,CC(=O)OCC(=O)NCCCOc1cccc(CN2CCCCC2)c1,14.5
26,COc1cc2ncc(-c3ccccc3)nc2cc1OC,97.8

# Source: ChEMBL document CHEMBL4808148, “HDAC6 screening dataset using tau-based substrate in an enzymatic assay yields selective inhibitors and activators” (2021)
